# In the library only some 2.3% were active in any assay of this set; here they are far more common.
# IL2 activator: activates IL-2 in a cell-based reporter assay; IL-2 activation reporter assay, cell-based qHTS; stimulated with anti-CD3/CD4/CD28 beads; in transgenic mouse T cells; activation, % (series mostly up to about 46 µM); hit rate 0.065% among 360,000; in the data active means activation above about 50%; inconclusive means mostly about 30% to 49%; further: 0% is about no effect
#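 Quantitative HTS in unstimulated transgenic mouse T cells, with memory T cells as non-tolerant control and PMA/ionomycin as tolerance-bypass control. Compound pretreatment lasted 60 minutes before 18 h bead stimulation; EGFP/DsRed fluorescence read.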
# A549 tox: counter-screen for Nrf2 inhibitors: cytotoxicity in A549 cells. A549 ARE-Fluc cells, CellTiter-Fluor viability, 18-24 h. Potency, µM (top dose mostly 46 µM), for inactives: top-dose activity change, negative = cytotoxicity, most hits filed as inhibitors. hit rate 0.16% among 390,000; further: potency means the concentration at half of the fitted maximal effect; on the % scale 0 is the no-effect control and ±100 the full control effect
#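 Cytotoxicity counterscreen: CellTiter-Fluor fluorescence was measured in A549 ARE_Fluc cells after 18-24 h of compound exposure in a concentration series. The subsequent BugLite luminescent read reports ARE-luciferase activity.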
# Nrf2 activator: activates Nrf2 signaling; Potency, µM (titrated, usually from 46.1 µM), inactives show top-dose activation, most hits filed as activators; hit rate 0.31% among 410,000; AREc32 ARE-luciferase reporter (MCF7-derived line), luminescence, 24 h; further: potency means the concentration at half of the fitted maximal effect; % of control where 0% means no effect; nearly all actives have a fitted effect of over 65% in size
#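 ARE activation measured as luciferase luminescence (Steady-Glo, 30 min RT) in AREc32_Fluc cells after 24 hr compound exposure at 37 deg C, 5% CO2; cells seeded overnight at 1000/well in OPTI-MEM, 5% FBS.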
# Nrf2 inh: inhibitors of Nrf2 signaling | A549 ARE-Fluc reporter, luciferase luminescence, 18-24 h | AID 504444 | Potency, µM (doses to about 46 µM), without a hit: top-dose activity change, negative = inhibition, usual class: inhibitors | hit rate 2.1% among 360,000; further: potency means the concentration at half of the fitted maximal effect; on the % scale 0 is the no-effect control and ±100 the full control effect; nearly all actives have a fitted effect of over 60% in size
#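 A549 ARE_Fluc cells, 5000/well, 5% FBS OPTI-MEM; compounds in dose-response, 18-24 h at 37 °C/5% CO2; CellTiter-Fluor viability read (Ex 405/Em 525), then BugLite luciferase luminescence = Nrf2 activity.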
# * marks the source's active call; other numbers are inactive results; ? = inconclusive; · = not tested or not shown; [ ] = dose if it differs, or a comment. Unless noted, the call rests on the fitted dose curve; in most records, active means well fitted curve in the direction sought with a large enough effect; inconclusive means small, poorly fitted or top-dose-only effect, or another doubt; inactive means no such curve, though single readings can be large; an effect the other way counts as inactive or inconclusive.
SMILES,IL2 activator,A549 tox,Nrf2 activator,Nrf2 inh
CC(=O)Nc1ccc(C(=O)CSc2nnc3ccc4ccccc4n23)cc1,·,-1%,2%,5%
O=S(=O)(NCc1ccc(F)cc1)c1ccc2[nH]c3c(c2c1)CCCC3,·,-16%,1%,?
COc1cccc(C2c3c(ncn(-c4ccccc4C#N)c3=N)Oc3ccc4ccccc4c32)c1 (configuration not stated),·,-2%,·,?
CCc1ccc(-c2csc(NC(=O)C3=NN(c4ccccc4)C(=O)CC3)n2)cc1,-1,-3%,4%,18µM*
Cc1ccc(Cn2ncc3c(N4CCN(c5ccccc5C)CC4)ncnc32)cc1,0,?,-1%,21µM*
CCOC(=O)N1CCN(C(=O)c2cc(COc3ccc4ncccc4c3)on2)CC1,0,-13%,3%,18µM*
N#CC1=C(SCc2ccccc2)NC(=O)CC1c1ccc(O)cc1 (configuration not stated),-2,-1%,0%,-24%
COc1ccc(NC(=O)Cn2nnnc2-c2ccccc2F)c(C)c1,·,17%,0%,22%
CC12C=CC(=O)C=C1CCC1C2C(=O)CC2(C)C1CCC2(O)C(=O)CO (configuration not stated),-1,1%,3%,0.29µM*
CC(C)(C)c1nnc(NC(=O)C2CCN(C(=O)c3ccco3)CC2)s1,-1,-1%,0%,?
O=C(COc1ccc([N+](=O)[O-])cc1)Nc1cccc2cccnc12,·,-2%,0%,?
O=C(NC(=S)N1CCN(c2nc(-c3ccccc3)cs2)CC1)c1cncc(Br)c1,1,-22%,17%,23µM*
COc1ccc(C2c3c(ncn(CCCc4ccccc4)c3=N)Oc3ccc4ccccc4c32)cc1OC (configuration not stated),·,-12%,·,4%
C=CCN1c2ccccc2[C@]23C[C@@H](C(=O)OC)N(C(=O)c4ccc(Br)cc4)C2=NC(C(=O)OC)=C(C(=O)OC)[C@H]13,1,?,0%,?
CSc1ccc(CCNC(=O)Cn2ncn3c(cc4ccccc43)c2=O)cc1,·,1%,0%,11%
FC(F)Sc1ccc(N=C2NN=C(c3ccc4c(c3)OCCO4)CS2)cc1,-1,16µM*,9%,16µM*
CC(=O)c1ccc(N2CCN(c3ncnc4c3nc3n4CCCC3)CC2)cc1,·,-5%,0%,23µM*
CCc1ccc(NC(=O)CSc2nc3n[nH]c(C)c3c(=N)n2-c2ccc(C)cc2)cc1,·,-14%,4%,·
CCCCCC(=O)NNC(=S)NC(=O)c1ccccc1[N+](=O)[O-],2,?,0%,23µM*
O=S(=O)(c1ccc2c(c1)OCCO2)N1CCN(S(=O)(=O)c2ccc(F)cc2F)CC1,·,2%,·,7%
CCOc1ccc(NC(=O)CC2C(=O)N(c3ccc(C)cc3)C(=O)N2CCC2=CCCCC2)cc1 (configuration not stated),·,-8%,0%,10%
Cc1ccccc1CCNC(=O)c1ccc(Cl)c(S(=O)(=O)N2CC(C)OC(C)C2)c1 (configuration not stated),-3,-5%,2%,5.2µM*
Cn1c(SCc2ccccc2)nc2ccsc2c1=O,1,-4%,13µM*,16µM*
COC(=O)c1c(C)[nH]c(C(=O)OCC(=O)c2c(N)n(CC(C)C)c(=O)n(C)c2=O)c1C,-1,-14%,5%,15µM*
CCOc1ccccc1CNc1ccc2cc(S(=O)(=O)N3CCC(C)CC3)ccc2n1,·,-13%,1%,?
SMILES,IL2 activator,A549 tox,Nrf2 activator,Nrf2 inh
FC(F)(F)c1nc(-c2ccncc2)ncc1-c1nnnn1-c1ccccc1,-3,-2%,0%,-5%
Cc1noc(/C=C/c2cccnc2)c1[N+](=O)[O-],-2,?,14%,18µM*
O=C(NCCCc1cnc[nH]1)NCCCN(Cc1ccc(Cl)c(Cl)c1)c1ccc(Br)cn1,·,-1%,·,10%
COc1ccc(CCNC(=O)Cn2nc(C)c3c(C)n(-c4ccccc4)nc3c2=O)c(OC)c1,-2,4%,3%,-23%
CCOc1ccc(CC(=O)Nc2nnc3n2CCS3)cc1,·,6%,0%,·
CN(C)c1cc[n+](CC(=O)Nc2ccc(Oc3ccccc3)cc2)cc1,1,-16%,1%,23µM*
c1ccc(N=Nc2cn[nH]c2-c2ccco2)cc1,-1,-7%,10µM*,25%
Cc1ccc(O)c(C(CC(=O)NCC2(c3ccccc3)CCCC2)c2ccccc2)c1 (configuration not stated),·,?,-3%,?
Cn1nc(-c2ccc(OCC(=O)Nc3cccc(C(F)(F)F)c3)cc2)c2ccccc2c1=O,·,?,0%,26µM*
Cc1ccc(C(=O)N(C)CCOc2ccccc2)cc1S(=O)(=O)N1CCCCC1,0,-17%,-1%,21µM*
CCCCC(=O)NC(c1ccccc1OC)c1ccc2cccnc2c1O (configuration not stated),-4,-25%,0%,21µM*
COc1cccc(CN(C)C(=O)c2ccc(OCC(=O)Nc3cccc(C(F)(F)F)c3)c(OC)c2)c1,-7,?,-1%,4.6µM*
COC(=O)C1Cc2c([nH]c3ccccc23)C2CCC(=O)N12 (configuration not stated),0,·,2%,·
Cc1nn(C(C)C(=O)N2CCN(c3ccc(Cl)cc3)CC2)c(=O)c2cc3occc3n12 (configuration not stated),·,-13%,3%,21µM*
COc1ccc(C2C=C(c3ccc(Br)cc3)Nc3nnnn32)c(OC)c1 (configuration not stated),·,-5%,5%,15µM*
CCC(C)n1nccc1NC(=O)C(C)OC(=O)c1cc2ccccc2[nH]1 (configuration not stated),0,-6%,0%,?
COc1ccc(C(=O)/C=C/c2ccc(OC)c(Cn3nnc4ccccc43)c2)cc1,-1,?,13%[9.22 µM],21µM*
CC(C)c1ccc(NC(=O)c2cc(Br)ccc2Br)cc1,-2,?,7.1µM*,15%
COc1cc2c(cc1OC)C(C)N(C(=O)c1cc3c(C)cc(C)cc3[nH]1)CC2 (configuration not stated),-2,-7%,0%,15µM*
CCOc1ccc(NC(=O)C[n+]2ccc(N(C)C)cc2)cc1,0,-2%,0%,?
COc1cc(C(=O)/C=C/c2cccnc2)c([N+](=O)[O-])cc1OC,-5,?,-4%,18µM*
Cc1ccc(NC(=O)Cn2c(=O)n(-c3ccc(C)cc3)c(=O)c3c2cnn3C)cc1,·,2%,-2%,-2%[9.27 µM]
Cc1ccc(NC(=O)Cc2cc(C(=O)O)c3ccccc3n2)c(C)c1,-1,?,4%,5.8µM*
COc1ccc(-c2noc(CSc3nnc(-c4ccncc4)n3-c3ccc(C)cc3)n2)cc1OC,·,0%,-1%,-4%
COc1cccc(Cn2c(=O)cc(C)c3c(C)nn(C)c32)c1,·,-3%,7%,?
Cn1c(NC(=O)c2ccc(F)cc2)nc2ccccc21,0,-12%,?,?
CN(C)S(=O)(=O)N1CCC(n2c(C(F)(F)F)nc3cccnc32)CC1,·,22%,-1%,?
